This note sets out measurements from ChEMBL document CHEMBL3988442, “University of Dundee, Small-Polar-MMV Screening Library” (2021).

Structures are written as SMILES.

Test [1] concerns the target T1, Aspartate--tRNA(Asp/Asn) ligase (Mycobacterium tuberculosis (strain ATCC 25618 / H37Rv)) (UniProt P9WFW3). Note: in the data most compounds retested in dose-response had high values.
T1 sequence (whole entry): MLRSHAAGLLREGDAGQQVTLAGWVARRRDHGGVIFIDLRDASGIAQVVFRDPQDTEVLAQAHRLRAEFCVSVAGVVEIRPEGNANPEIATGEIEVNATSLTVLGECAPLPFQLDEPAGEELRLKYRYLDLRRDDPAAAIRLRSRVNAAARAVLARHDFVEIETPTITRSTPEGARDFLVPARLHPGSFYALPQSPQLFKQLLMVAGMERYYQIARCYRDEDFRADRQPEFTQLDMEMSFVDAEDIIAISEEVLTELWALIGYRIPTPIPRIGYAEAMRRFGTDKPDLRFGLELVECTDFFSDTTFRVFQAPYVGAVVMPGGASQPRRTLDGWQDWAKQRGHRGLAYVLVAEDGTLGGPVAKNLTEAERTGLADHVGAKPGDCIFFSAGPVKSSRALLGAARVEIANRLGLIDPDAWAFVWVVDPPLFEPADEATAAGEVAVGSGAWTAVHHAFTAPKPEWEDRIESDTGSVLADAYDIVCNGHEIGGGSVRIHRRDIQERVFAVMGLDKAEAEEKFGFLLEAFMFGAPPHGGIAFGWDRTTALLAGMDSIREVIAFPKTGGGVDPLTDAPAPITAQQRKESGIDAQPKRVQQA
In words: Assay for Asp RNA synthetase-1 from Mycobacterium tuberculosis. The test is classed as functional. Details: scale not given: direction of the effect not stated beside the values. Conditions: 30 µM.

Test [2] has as its target Shiga toxin 2 (Escherichia coli O157:H7) (UniProt P09385+P09386). The test can be described thus: E. coli 0.157:H7 Shiga Toxin SOP - stx2 screening assay. Type of test: functional. The arrangement: scale not given: direction of the effect not stated beside the values. The following applies: 30 µM.

As to `NC(=O)C1CCN(C(=O)c2cccc(OCc3cscn3)c2)CC1`, the Percent Effect was -1.48% in test [1] and -35.2% in test [2].
Regarding `Cc1cc(C)n(C2CN(CC(=O)N3CCOCC3)C2)n1`, the Percent Effect in test [1] is -0.655%; in test [2] it was 9.68%.
With `NC(=O)c1ccc(OCC(=O)N2CCCC(n3cccn3)C2)cc1` (centres undefined), the results for the Percent Effect in test [1] and in test [2] were -4.7% and 26%, respectively.
Consider `CC1CN(C(=O)CN(Cc2ccco2)C2CC2)CCO1` (centres undefined), for which the Percent Effect in test [1] worked out at 3.17%; in test [2] it was 18.9%.
On to `COc1cc(C)ccc1OCCC(=O)N1CCCC1Cn1cccn1` (centres undefined), for which the values for the Percent Effect in test [1] and in test [2] were 2% and 12.8%, respectively.
The corresponding values for `CCOCCN1CCCC(c2cc(C(N)=O)[nH]n2)C1` (centres undefined) are -2.28% and -7.08%.
For the compound `CCc1nnc(Nc2cccc(C3CCN(CCO)CC3)n2)s1`, the Percent Effect in test [1] is -4.6%; in test [2], -9.69%.
Consider `CC(C)NC(=O)CS(=O)(=O)Cc1cc(Cl)c2c(c1)OCCO2`, for which the Percent Effect in test [1] was -0.2%; in test [2], -1.92%.
With `CC(OCC(F)(F)F)C(=O)N1CCN(S(C)(=O)=O)CC1` (centres undefined), the Percent Effect is -0.604% in test [1] and -10.8% in test [2].
For `Cn1cc(C(=O)N2C[C@@H]3COC[C@]3(COCc3cccnc3)C2)cn1`, the Percent Effect in test [1] is -0.306%; in test [2] it was -6.37%.
The corresponding values for `COCCNC(=O)Nc1ccc(F)c(C(N)=O)c1` are 3.91% and -19.7%.
As to `OC1CCN(Cc2c(C3CCCNC3)[nH]c3ncccc23)CC1` (centres undefined), the Percent Effect in test [1] was 7.49%; in test [2], -0.778%.
As for `COc1ccccc1C(O)CNC(=O)NCc1cccnc1OC` (centres undefined), the Percent Effect was -0.742% in test [1] and 9.52% in test [2].
As to `O=C(Cc1ccccn1)N1CCC2(CC1)CC(Oc1ccccn1)CO2` (centres undefined), the Percent Effect is -3.87% in test [1] and -3.37% in test [2].
In the case of `COCCNC(=O)C(C)n1cc(Br)cn1` (centres undefined), the Percent Effect in test [1] was 9.87%; in test [2], -44.4%.
With `O=C1CCCc2cc(-c3csc(CCN4CCOC4=O)n3)ccc2N1`, the Percent Effect is -6.83% in test [1] and -35.7% in test [2].
With `Cc1cc(CN(C)C(=O)C2CCS(=O)(=O)C2)no1` (centres undefined), the Percent Effect in test [1] is -3.37%; in test [2], -1.66%.
The corresponding values for `O=C(NCC1CC1)C1CSCN1S(=O)(=O)c1cccc(F)c1` (centres undefined) are 2.56% and -5.9%.
On to `Cc1cc(NC(=O)CN2CCN(c3nccs3)C(C)C2)n(C)n1` (centres undefined), for which the Percent Effect in test [1] was 7.92%; in test [2], 7.19%.
The corresponding values for `CC(=O)N(Cc1noc(C2CC2)n1)C1CCN(Cc2ccncc2)C1` (centres undefined) are 1.34% and -5.75%.
Turning to `CCc1csc(C2CCCN(C(=O)C3=NN(CC)C(=O)CC3)C2)n1` (centres undefined), the Percent Effect in test [1] is -5.86%; in test [2] it was -21.6%.
For `Cc1ccccc1CN(C)Cc1nc2c(cnn2C)c(=O)[nH]1`, in that order: 0.633% and -4.87%.
Regarding `CCOc1ncccc1NC(=O)NC1CCCN(c2ncccn2)C1` (centres undefined), the Percent Effect is 0.879% in test [1] and -17.5% in test [2].
In the case of `CCc1[nH]ncc1C(=O)N1CCCN(Cc2cnn(C)c2)CC1`, the Percent Effect in test [1] was -0.259%; in test [2], 17.2%.
With `c1cnc(N2CCC3(CCN(CC4CC4)CC3)CC2)nc1`, the Percent Effect stood at 0.564% in test [1] and 6.17% in test [2].
For the compound `COCc1nc(C(=O)N2CCCC2c2noc(C(C)C)n2)cs1` (centres undefined), the Percent Effect in test [1] is 2.63%; in test [2], -5.18%.
`Cc1nc(CN(C)C2CCN(CC(=O)NC3CCOCC3)C2)no1` (centres undefined): the Percent Effect in test [1] was -1.22%; in test [2] it was 17.1%.
The corresponding values for `CC(C)c1nc(C2CCCN2C(=O)c2nccnc2N)no1` (centres undefined) are -5.36% and -16.2%.
In the case of `Cc1noc([C@H]2C[C@@H]3CCN(C(=O)N(C)C)C[C@H]3O2)n1`, the values for the Percent Effect in test [1] and in test [2] were 3.32% and -1.56%, respectively.
The corresponding values for `CS(=O)(=O)N1CCCCCC1C1CCN(c2ncccn2)CC1` (centres undefined) are -3.75% and 24.4%.
As to `CC(C)C(=O)N1CCCC(c2ncncc2-c2ccncc2)C1` (centres undefined), the Percent Effect in test [1] is -3.04%; in test [2], -34.6%.
With `Cc1cn2c(n1)CCC(NC(=O)c1cc(C(C)C)no1)C2` (centres undefined), the Percent Effect in test [1] is -4.01%; in test [2], -5.41%.
On to `CCC(=O)N1CCC(c2nc3ccc(NC(C)C)cn3n2)CC1`, for which the results for the Percent Effect in test [1] and in test [2] were -3.11% and -40.8%, respectively.
The corresponding values for `O=S(=O)(NCc1ccccc1Cn1cncn1)C1CCCC1` are 1.56% and -9.86%.
On to `CN(C)c1nccc(N2CCO[C@H]3CN(CC4CCOCC4)C[C@H]32)n1`, for which the values for the Percent Effect in test [1] and in test [2] were -1.41% and -89.3%, respectively.
The corresponding values for `COc1ccnc(N2CCN(C(=O)Cc3ccc(C)s3)CC2)n1` are 2.36% and 5.8%.
As to `c1cc(CNCc2ccc3c(c2)CCO3)cc(N2CCOCC2)n1`, the figures for the Percent Effect in test [1] and in test [2] were -4.98% and -32.6%, respectively.
Consider `Clc1ccc(-n2cc(CNC3CCc4ncnn4C3)cn2)cc1` (centres undefined), for which the values for the Percent Effect in test [1] and in test [2] were -5.31% and -39.9%, respectively.
For `N#Cc1cccc(NC(=O)N[C@H](CO)c2ccccc2)c1`, in that order: 3.31% and -24.6%.
`Cc1occc1C(=O)Nc1ccnc(OC2CCOC2)c1` (centres undefined): the Percent Effect was -6.74% in test [1] and 3.41% in test [2].
The corresponding values for `COc1ccc(NC(=O)Cn2nc(C)ccc2=O)cc1OC` are -0.697% and -5.66%.
For `Cc1cccc(-c2ccc3nc(C4CCN(CC5CC5)CC4)nn3c2)c1`, in that order: -1.89% and -31.4%.
For the compound `CC(C)C(Sc1nnnn1-c1ccccc1)C(=O)NCc1cccnc1` (centres undefined), the values for the Percent Effect in test [1] and in test [2] were 1.64% and 8.76%, respectively.
With `CC(C)Cc1nc(OCC(N)=O)c(C#N)c2c1CCC2`, the values for the Percent Effect in test [1] and in test [2] were 2.64% and -13.7%, respectively.
For the compound `O=C(C1CCC1)N1CCn2c(COc3ncccn3)nnc2C1`, the results for the Percent Effect in test [1] and in test [2] were -0.503% and -1.29%, respectively.
As to `CCCc1c(C(=O)NC2CCCC2)nnn1-c1ccc(OC)cc1`, the Percent Effect in test [1] is -1.57%; in test [2] it was -4.2%.
For `CO[C@H]1CO[C@@]2(CCCN(C(=O)C3=CCCCC3)C2)C1`, in that order: 8.41% and -11.8%.
